The values that follow come from PubChem BioAssay.

Structures are written as SMILES. Calls of active or inactive are those of the source.

This assay is described as follows: ATP-based viability of Huh7 replicon cells – cell-based, CellTiter-Glo luminescence, basal, 48 h, cytotoxicity control for HCV replication inhibitor project, primary screen (AID 1143).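 Note: Huh7 hepatoma cells carrying a hepatitis C replication reporter with no stimulus; test concentration not given here.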 The settings on record: higher = more signal, called active from +8 up or from −8 down. For orientation: A replicon is a self-replicating genome or part of one, used to study replication in cells.
As for `CCOC(=O)CCN1C(=O)[C@H]2[C@H]3[C@H](O)[C@H](O)CC(=NOCC=C(C)CCC=C(C)C)[C@H]3CC[C@H]2C1=O`, the z-score is -0.148 (inactive).
To `CCOC(=O)[C@H](Cc1ccccc1)NC(=O)CCC1CC(OC(=O)NCc2cccc3ccccc23)CC2(CCCC(COC(=O)NCCOc3ccccc3)O2)O1` (stereo partly specified) belongs -2.73 (inactive).
To `CCOC(=O)[C@H](CC(C)C)NC(=O)CCC1CC(OC(=O)NCCc2ccc(F)cc2)CC2(CCCC(COC(=O)NCCCN3CCCC3=O)O2)O1` (stereo partly specified) belongs 0.378 (inactive); to `CC(=O)OC[C@H]1O[C@H](CC=NOC(C)CN2CCCCc3nc(C)c(C)cc32)C=C[C@@H]1OC(C)=O` (stereo partly specified), -0.402 (inactive).
For the molecule `C#CCCCON=C1[C@H]2CCn3c(=O)n([C@@H](CC)c4ccccc4)c(=O)n3[C@H]2[C@H](O)[C@@H]2O[C@H]12`, the z-score is 0.222 (inactive).
To `CO[C@H]1C[C@@H]2C[C@H](O)CC(CC(=O)O[C@@H](C=CCC(C)C)C[C@@H]3CC[C@H](C)[C@@H](C1)O3)O2` belongs -0.454 (inactive).
Turning to `C=CC[C@@H]1C=C[C@H](ON=C[C@@H](NS(=O)(=O)c2ccc(C)cc2)[C@H](C)C=CCC(=O)OC)[C@@H](CO)O1`, the z-score was 0.182 (inactive).
In the case of `CO[C@H]1COC(=O)CCC[C@H](C)[C@@H](OC)COC(=O)CC=C[C@@H]1C` it was -0.0992 (inactive); in that of `O=C(NN=C1C[C@@H](O)[C@@H](O)[C@@H]2[C@@H]3C(=O)N(Cc4ccccc4)C(=O)[C@@H]3CC[C@H]12)OCc1ccccc1`, -0.575 (inactive).
In the case of `CCOC(=O)[C@H](CC(C)C)NC(=O)CCC1CC(OC(=O)NCCc2ccc(F)cc2)CC2(CCCC(COC(=O)NCc3cccc4ccccc34)O2)O1` (stereo partly specified) it was -0.731 (inactive); in that of `CCN1C(=O)[C@H]2[C@H]3[C@H](O)[C@H](O)CC(=NOCC(C)C)[C@H]3CC[C@H]2C1=O`, 0.306 (inactive); in that of `COC(OC)[C@@H](C)[C@H](OC)[C@@H](C)[C@H](OC)c1ccccc1`, -0.609 (inactive).
In the case of `COC(=O)[C@H](C)NC(=O)CCC1CC(OC(=O)NCc2ccc3c(c2)OCO3)CC2(CCCC(COC(=O)NCc3ccccc3)O2)O1` (stereo partly specified) it was -0.268 (inactive); in that of `CO[C@@H](C1CCCCC1)[C@@H](C)[C@H](OCc1cccc(Br)c1)[C@@H](C)CO`, -2.1 (inactive); in that of `CC(C)CON=C1[C@H]2CCn3c(=O)n(C)c(=O)n3[C@H]2[C@H](O)[C@@H]2O[C@H]12`, 0.736 (inactive).
`C[C@]12CCC3c4ccc(OCC5CO5)cc4CCC3C1CC[C@@H]2O` (stereo partly specified): the z-score is -1.78 (inactive).
In the case of `CO[C@@H]1C=CCC(=O)N[C@@H](C)C(=O)OC[C@@H](OC)[C@H](C)C=CCC(=O)OC[C@H]1C` it was -0.0206 (inactive).
To `OC[C@H]1O[C@H](C#Cc2ccccc2)C=C[C@@H]1O` belongs -0.574 (inactive); to `CC(C)[C@@H](OCc1ccccc1)[C@H](C)C=NO[C@H](C)c1cn([C@@H]2COC[C@H]2O)nn1`, -0.703 (inactive).
In the case of `CN1CCc2nc(-c3ccccc3)c(-c3ccccc3)cc2C1` it was 0.55 (inactive); in that of `O=C1[C@H]2[C@H]3[C@H](O)[C@H](O)CC(=NOC[C@@H](O)COCc4ccco4)[C@@H]3CC[C@H]2C(=O)N1Cc1ccc2c(c1)OCO2`, -0.0292 (inactive); in that of `CCOC(=O)[C@H](CC(C)C)NC(=O)CCC1CC(OC(=O)NCc2ccc3c(c2)OCO3)CC2(CCCC(COC(=O)NCCc3ccccc3OC)O2)O1` (stereo partly specified), -0.556 (inactive).
For `C[C@@H]1CC[C@H]2C(=O)OC(CN3C(=O)c4ccccc4C3=O)CN2[C@H]1c1ccc(Br)cc1` (stereo partly specified), the z-score is 0.135 (inactive).
Consider `O=C1C=C[C@@H](O)[C@@H]2[C@@H]3C(=O)N(Cc4ccc5c(c4)OCO5)C(=O)[C@@H]3CC[C@@H]12`, for which the z-score was -0.655 (inactive).
`COC(=O)[C@H](C)NC(=O)CCC1CC(OC(=O)NCc2cccc3ccccc23)CC2(CCCC(COC(=O)NCCCN3CCCC3=O)O2)O1` (stereo partly specified): the z-score was -0.0671 (inactive).
In the case of `CO[C@@H]1COC(=O)[C@H](COCc2ccccc2)NC(=O)CC=C[C@@H](C)[C@H](OC)COC(=O)[C@@H](C)NC(=O)CC=C[C@H]1C` it was -0.0313 (inactive).
For `CON=C(C)CCN1CCCCc2nc(C)c(C)cc21`, the z-score was 0.559 (inactive).
Take `C#CCCCON=C1[C@H]2CCn3c(=O)n(Cc4cc5c(cc4Cl)OCO5)c(=O)n3[C@H]2[C@H](O)[C@@H]2O[C@H]12`: the z-score is 0.256 (inactive).
Regarding `C[C@H]1CC[C@H]2C(=O)N[C@H](Cc3ccccc3)C(=O)N2[C@@H]1c1ccccc1`, the z-score is 0.21 (inactive).
As to `CC(CCN1CCc2nc(-c3ccccc3)c(-c3ccccc3)cc2C1)=NO[C@H](C)c1cn([C@H](CO)Cc2ccccc2)nn1`, the z-score was -2.39 (inactive).
For the molecule `C#CCCCON=C1C[C@@H](O)[C@@H](O)[C@@H]2[C@@H]3C(=O)N(C[C@@H]4CCCO4)C(=O)[C@@H]3CC[C@@H]12`, the z-score is 0.0109 (inactive).
In the case of `CCOC(=O)[C@H](CC(C)C)NC(=O)CCC1CC(OC(=O)NCc2ccc3c(c2)OCO3)CC2(CCCC(COC(=O)NCCOC)O2)O1` (stereo partly specified) it was -0.413 (inactive).
Consider `COc1ccc(OC[C@@H](CO)OC)cc1`, for which the z-score was 0.314 (inactive).
`COC(=O)[C@@H]1CC[C@H](C)[C@@H](c2ccc(C)cc2)N1C(=O)c1ccc(C=NOC[C@@H](O)[C@H]2O[C@@H]3OC(C)(C)O[C@@H]3[C@H]2O)cc1`: the z-score was 0.48 (inactive).
To `CC(=O)OC[C@H]1O[C@H](CC=NO[C@@H](C)c2cn([C@H](CO)Cc3ccccc3)nn2)C=C[C@@H]1OC(C)=O` belongs -2.35 (inactive); to `COC(=O)[C@H](C)NC(=O)CCC1CC(OC(=O)NCc2ccc3c(c2)OCO3)CC2(CCCC(COC(=O)NCCC(C)C)O2)O1` (stereo partly specified), -2.02 (inactive).
